Inconclusive results are not listed. Entries that show only a call come without a potency. A number with no mark means an inactive call. Active and inactive are the calls of the source. Calls come from the whole dose curve; as a rule, active = well fitted inhibition curve with a large enough effect; inconclusive = small, poorly fitted or top-dose-only effect; inactive = flat fitted curve, though single readings scatter.
target: Luciferin 4-monooxygenase (Photinus pyralis) (UniProt P08659); assay: Counterscreen Assay for Enhancers of SMN2 Splice Variant Expression: Interaction with Luciferase Reporter; conditions: purified firefly luciferase, luminescence, 5 min; series mostly up to 40.3 µM
Sequence (P08659 whole entry, looked up, canonical isoform): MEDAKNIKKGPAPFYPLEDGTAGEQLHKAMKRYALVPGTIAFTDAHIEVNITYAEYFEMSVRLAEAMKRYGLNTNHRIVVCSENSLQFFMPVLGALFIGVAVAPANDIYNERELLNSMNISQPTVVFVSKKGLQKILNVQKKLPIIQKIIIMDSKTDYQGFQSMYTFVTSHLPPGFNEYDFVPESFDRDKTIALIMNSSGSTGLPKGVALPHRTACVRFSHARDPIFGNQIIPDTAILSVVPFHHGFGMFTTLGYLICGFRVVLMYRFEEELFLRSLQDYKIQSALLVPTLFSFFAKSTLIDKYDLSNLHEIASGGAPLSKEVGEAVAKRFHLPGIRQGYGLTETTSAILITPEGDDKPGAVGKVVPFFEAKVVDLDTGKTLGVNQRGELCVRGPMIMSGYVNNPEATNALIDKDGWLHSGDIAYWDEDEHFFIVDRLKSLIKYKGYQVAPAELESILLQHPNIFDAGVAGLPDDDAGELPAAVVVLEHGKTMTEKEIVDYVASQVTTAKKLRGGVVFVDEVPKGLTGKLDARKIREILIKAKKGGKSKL
Description: NIH Chemical Genomics Center [NCGC] NIH Molecular Libraries Probe Production centers Network [MLPCN] MLPCN Grant: R03 MH084179-01 Assay Submitter (PI): Elliot Androphy NCGC Assay Overview: Spinal muscular atrophy (SMA) is caused by insufficient levels of the survival motor neuron protein SMN. The SMN locus on chromosome 5q13 contains two inverted copies of SMN called SMN1 and SMN2 which are 99% identical at the amino acid level. SMN1 is a fully functional protein and SMN2 skips exon 7 90% of the time. Skipping of exon 7 produces non-functional protein product. 10% of the SMN2 protein includes exon 7 and is fully functional. In the SMA disease state, mutations in the SMN1 locus are the cause of the disease state. Because only 10% of SMN2 is of the fully functional form, it is not sufficient to overcome the deficiency produced by the loss of the SMN1 product. A therapy that either increases the amount of SMN2 product made increases the inclusion of exon 7 has been proposed for the treatment of SMA. We have designed an assay to identify small molecules that can increase the amount of functional SMN2 product by appending a luciferase reporter gene after the native SMN2 gene, such that inclusion of exon 7 in the expressed product places the luciferase sequence in frame, thus generating functional luciferase enzyme. One potential source of false positives in the primary screening assay is stabilization of the reporter luciferase via direct binding. This assay attempts to identify such compounds by screening directly for luciferase activity in the absence of the cellular system.
NCGC Assay Protocol Summary: The primary screen utilizes a luciferase reporter gene assay, combining the promoter and splicing based cassettes in tandem with the major portion of the native SMN1 cDNA, and then transfected into HEK293 cells. Compounds that modulate luciferase signal presumably modulate expression of […]. In this assay, we utilize purified firefly luciferase in lieu of a cellular reporter to identify compounds interacting directly with luciferase in the primary screen. Sequence, Parameter, Value, Description (1) Reagent, 2.5 uL, Enzyme in buffer (note A) (2) Compound, 23 nL, From stock solutions (3) Time, 5 minutes, Room temp (4) Reagent#2.5 ul, Luciferase detection reagent (note B) (5) Detector, 1 sec integrate, Luminescent read on Viewlux (note C) Sigma enzyme (1 mg) considered to be MW 61,000 diluted in 357 ul assay buffer to 50 uM stock. A - Enzyme and buffer consists of 50 mM Tris-acetate pH 7.6, 10 mM Mg acetate 0.05% BSA, 0.01% Tween and 5 nM firefly luciferase B - Detection reagent = britelite plus diluted 1:10 in PBS C - Viewlux settings were 1 second integration medium sensitivity Keywords: Spinal muscular atrophy, SMA, SMN2, high throughput screening, MLSMR, MLPCN, NIH Roadmap, qHTS and NCGC

SMILES | Potency | activity change, negative = inhibition
CCCCOC(C)n1cc(F)c(=O)[nH]c1=O (stereo not given) | inactive | 
O=C(O)c1cccc(COc2ccc(CO)cc2Cl)c1 | 7.08 µM (active) | 
FC(F)(F)c1cccc(-c2nnc(-c3ccccc3)c(N3CCOCC3)n2)c1 | inactive | 
Clc1ccc(-c2nnc(-c3ccccc3)nc2-c2c[nH]c3ccccc23)cc1 | inactive | 
Cc1nnc(-c2ccccc2)[nH]c1=O | inactive | 
COc1ccc(OC)c(-c2csc(N3CCC(c4ccccc4)CC3)n2)c1 | inactive | 
CC1CN(c2nc(-c3ccc(Br)cc3)nnc2-c2ccccc2)CC(C)N1 (stereo not given) | inactive | 
COc1ccc(-c2csc(N3CCC(c4ccccc4)CC3)n2)cc1 | inactive | 
Brc1ccc(-c2nnc(-c3ccccc3)c(N3CCSCC3)n2)cc1 | 10 µM (active) | 
OC[C@H]1O[C@@H](n2cnc3c(Nc4ccccc4)ncnc32)[C@H](O)[C@H]1O | inactive | 
CCOc1c(Cl)cc(C(=O)Nc2ccccc2C(=O)O)cc1Cl | 3.98 µM (active) | 
N#C/C(=C\Nc1ccccc1SC(F)(F)F)c1nc(-c2ccc(Cl)cc2)cs1 |  | 19.5% [at 48.7 pM]
Cc1ccc(-c2csc(NC(=O)C3CCN(S(=O)(=O)c4cccs4)CC3)n2)cc1 | 8.91 µM (active) | 
COC(=O)C1=C(CN2CCc3ccccc32)NC(=O)NC1c1cc(C)ccc1C (stereo not given) |  | 18.7% [at 48.7 pM]
O=C(NCCCNCCCNC(=O)c1ccccn1)c1ccccn1 |  | -6.78% [at 48.7 pM]
O=C(Nc1ccc([N+](=O)[O-])cc1Cl)c1cc(Cl)ccc1O | 0.794 µM (active) | 
CCC(=O)n1nc(NCc2ccccc2OC)nc1NCc1ccccc1OC |  | -6.75% [at 48.7 pM]
O=C(NCCc1cn2ccsc2n1)c1cccs1 |  | -9.66% [at 48.7 pM]
CCOc1ccc2nc(N3CCC(C(=O)N4CCN(c5ccccn5)CC4)CC3)sc2c1 | inactive | 
OCCCNc1nc(-c2ccc(Br)cc2)nnc1-c1ccc(Cl)cc1 | inactive | 

SMILES | Potency | activity change, negative = inhibition
CC(C)Nc1nc(-c2ccccc2)nnc1-c1ccccc1 | inactive | 
Cc1ccc(-c2nnc(-c3ccccc3)c(N3CCOCC3)n2)cc1 | inactive | 
COc1ccc(-c2csc(N3CCC(C(N)=O)(N4CCCCC4)CC3)n2)cc1 | inactive | 
FC(F)(F)c1nnc(-c2ccccc2)nc1Oc1ccccc1 | 11.2 µM (active) | 
O=C(Nc1nc(-c2ccc3ccccc3c2)cs1)C1CCN(S(=O)(=O)c2cccs2)CC1 | inactive | 
COc1cccc(NC(=O)CSc2nc3ccccc3nc2N2CCOCC2)c1 | inactive | 
O=S(=O)(NC1CCCc2ccccc21)c1cnc[nH]1 (stereo not given) |  | 3.43% [at 48.7 pM]
O=C(Cc1c(F)cccc1Cl)N1CCN(C(=O)c2ccco2)CC1 |  | -0.165% [at 48.7 pM]
FC(F)(F)c1cccc(Oc2nc(-c3ccccc3)nnc2C(F)(F)F)c1 | 8.91 µM (active) | 
NC(=O)N1c2ccccc2C=Cc2ccccc21 | inactive | 
O=[N+]([O-])c1ccc(-c2nnc(-c3ccccc3)c(NCCCO)n2)cc1 | 11.2 µM (active) | 
O=C(NCc1cccs1)C(=O)NCC1OCCCN1S(=O)(=O)c1ccccc1 (stereo not given) |  | 14.3% [at 48.7 pM]
COc1ccc(CNC(=O)c2ccc(C(C)C)cc2)cc1 |  | 39.8% [at 48.7 pM]
CCC1=Nc2ccccc2-c2nnc(SC)nc2O1 | inactive | 
O=c1cc(N2CCN(c3cccc(Cl)c3)CC2)[nH]c(=O)n1C1CCCCC1 |  | -4.08% [at 48.7 pM]
CN(C)CCCN(C(=O)c1cccs1)c1nc(-c2ccccc2)cs1 | inactive | 
NC(=O)C1(N2CCCCC2)CCN(c2nc(-c3ccc(Br)cc3)cs2)CC1 | inactive | 
O=c1[nH]c(=O)n(C2CCCO2)cc1Br (stereo not given) | inactive | 
Cc1[nH]c2ccccc2c1-c1nc(-c2ccc(Cl)cc2)nnc1-c1ccccc1 | inactive | 
Fc1ccc(Oc2nc(-c3ccccc3)nnc2C(F)(F)F)cc1 | 11.2 µM (active) | 

From PubChem BioAssay AID1733 (National Center for Advancing Translational Sciences (NCATS), 2009)
